According to the supplement of paper PMC10849652:
About 7,900 targets were measured; listed, in parts, are those with a hit and a random draw of the rest. About 0.6% of all pairs of compound and target were hits. Unmarked numbers belong to inactive results.

Legend:
Test in all cases: log2 fold change, soluble protein after heating vs DMSO (PISA); higher = thermal stabilisation; K562 cells, 10 uM, 30 min; active = over 0.2 and 3.5 SD of the protein, either way, in both replicates (recomputed)
bafetinib = compound: Cc1ccc(NC(=O)c2ccc(CN3CC[C@H](N(C)C)C3)c(C(F)(F)F)c2)cc1Nc1nccc(-c2cncnc2)n1 [bafetinib]
Summary of the method: (§1)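 For each measurement, 10 μM compound was applied for 30 min to K562 cells at 2×10^6 cells/mL. Aliquots were heated for 3 min across 48°C-58°C, pooled, and extracted in PBS with 0.5% NP-40 at 4°C; the supernatant after 21,000xg for 90 min was soluble protein. This was quantified by TMTpro 16plex LC-MS/MS with channel sums equalised, and thermal stability was reported relative to control samples from duplicates, on a log2 fold-change scale.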

[1] = compound: Cc1cccc(CC(=O)N2CCc3c2ccc(-c2cn(C)c4ncnc(N)c24)c3F)n1
Summary of the method: as §1

nilotinib = compound: Cc1cn(-c2cc(NC(=O)c3ccc(C)c(Nc4nccc(-c5cccnc5)n4)c3)cc(C(F)(F)F)c2)cn1 [nilotinib]
Summary of the method: as §1

[2] = compound: Cc1nc(Nc2n[nH]c3c2CN(C(=O)N[C@H](CN(C)C)c2ccccc2)C3(C)C)c2sccc2n1
Summary of the method: as §1

dasatinib = compound: Cc1nc(Nc2ncc(C(=O)Nc3c(C)cccc3Cl)s2)cc(N2CCN(CCO)CC2)n1 [dasatinib]
Summary of the method: as §1

[3] = compound: Cc1ncc(-c2ccnc(Nc3ccc(S(C)(=O)=O)cc3)n2)n1C(C)C
Summary of the method: as §1

[4] = compound: Cn1cc(-c2ccc3c(c2)CCN3C(=O)Cc2cccc(C(F)(F)F)c2)c2c(N)ncnc21
Summary of the method: as §1

[5] = compound: Cn1cc(-c2ccc3nnc(C(F)(F)c4ccc5ncccc5c4)n3n2)cn1
Summary of the method: as §1

tipifarnib = compound: Cn1cncc1[C@@](N)(c1ccc(Cl)cc1)c1ccc2c(c1)c(-c1cccc(Cl)c1)cc(=O)n2C [tipifarnib]
Summary of the method: as §1

mubritinib = compound: FC(F)(F)c1ccc(/C=C/c2nc(COc3ccc(CCCCn4ccnn4)cc3)co2)cc1 [mubritinib]
Summary of the method: as §1

Chain of UniProt Q92538 (Q92538 whole entry, looked up): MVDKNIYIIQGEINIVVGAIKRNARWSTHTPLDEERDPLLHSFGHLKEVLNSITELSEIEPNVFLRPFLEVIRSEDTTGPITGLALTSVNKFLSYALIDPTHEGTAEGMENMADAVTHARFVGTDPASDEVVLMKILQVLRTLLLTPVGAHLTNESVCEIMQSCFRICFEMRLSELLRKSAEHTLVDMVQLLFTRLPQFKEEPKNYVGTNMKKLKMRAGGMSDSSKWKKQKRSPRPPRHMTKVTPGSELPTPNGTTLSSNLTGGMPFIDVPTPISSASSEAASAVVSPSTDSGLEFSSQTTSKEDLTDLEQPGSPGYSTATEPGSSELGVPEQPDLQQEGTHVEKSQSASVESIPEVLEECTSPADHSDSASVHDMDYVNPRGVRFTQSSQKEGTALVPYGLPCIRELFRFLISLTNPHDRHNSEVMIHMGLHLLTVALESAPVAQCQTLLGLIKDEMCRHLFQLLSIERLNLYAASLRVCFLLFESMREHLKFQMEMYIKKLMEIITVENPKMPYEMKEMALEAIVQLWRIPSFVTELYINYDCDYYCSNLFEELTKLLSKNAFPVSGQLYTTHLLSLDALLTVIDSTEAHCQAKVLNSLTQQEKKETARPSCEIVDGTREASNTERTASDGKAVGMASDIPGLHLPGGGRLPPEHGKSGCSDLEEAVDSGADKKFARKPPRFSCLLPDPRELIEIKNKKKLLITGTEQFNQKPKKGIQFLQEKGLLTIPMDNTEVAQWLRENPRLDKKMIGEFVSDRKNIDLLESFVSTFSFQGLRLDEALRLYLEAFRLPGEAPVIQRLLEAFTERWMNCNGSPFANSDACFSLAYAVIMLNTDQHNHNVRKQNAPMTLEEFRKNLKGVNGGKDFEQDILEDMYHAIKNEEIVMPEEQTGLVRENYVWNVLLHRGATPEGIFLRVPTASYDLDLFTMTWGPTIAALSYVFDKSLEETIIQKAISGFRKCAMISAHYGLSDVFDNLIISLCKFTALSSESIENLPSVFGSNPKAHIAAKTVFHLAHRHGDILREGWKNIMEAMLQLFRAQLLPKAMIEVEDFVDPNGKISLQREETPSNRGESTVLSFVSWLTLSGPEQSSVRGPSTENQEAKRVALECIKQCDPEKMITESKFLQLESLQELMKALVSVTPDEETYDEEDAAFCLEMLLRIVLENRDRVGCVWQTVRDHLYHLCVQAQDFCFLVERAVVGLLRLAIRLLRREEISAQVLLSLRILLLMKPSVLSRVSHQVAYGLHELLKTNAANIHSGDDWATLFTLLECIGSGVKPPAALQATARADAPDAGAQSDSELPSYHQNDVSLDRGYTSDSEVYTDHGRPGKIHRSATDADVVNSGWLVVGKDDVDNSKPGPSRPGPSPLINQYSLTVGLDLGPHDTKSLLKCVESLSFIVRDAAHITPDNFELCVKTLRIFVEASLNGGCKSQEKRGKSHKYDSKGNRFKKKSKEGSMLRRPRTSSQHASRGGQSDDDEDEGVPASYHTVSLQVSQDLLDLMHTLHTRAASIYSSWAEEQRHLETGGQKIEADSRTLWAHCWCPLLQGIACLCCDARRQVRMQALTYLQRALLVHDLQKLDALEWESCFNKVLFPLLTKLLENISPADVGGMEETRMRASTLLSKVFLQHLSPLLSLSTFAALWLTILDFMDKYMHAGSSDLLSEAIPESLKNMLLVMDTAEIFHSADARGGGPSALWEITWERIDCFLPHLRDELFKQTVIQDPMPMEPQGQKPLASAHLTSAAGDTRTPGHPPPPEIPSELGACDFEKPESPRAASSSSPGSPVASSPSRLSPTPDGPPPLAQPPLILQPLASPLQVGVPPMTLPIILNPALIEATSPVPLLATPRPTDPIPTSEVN
Chain of UniProt O60725 (O60725 whole entry, looked up): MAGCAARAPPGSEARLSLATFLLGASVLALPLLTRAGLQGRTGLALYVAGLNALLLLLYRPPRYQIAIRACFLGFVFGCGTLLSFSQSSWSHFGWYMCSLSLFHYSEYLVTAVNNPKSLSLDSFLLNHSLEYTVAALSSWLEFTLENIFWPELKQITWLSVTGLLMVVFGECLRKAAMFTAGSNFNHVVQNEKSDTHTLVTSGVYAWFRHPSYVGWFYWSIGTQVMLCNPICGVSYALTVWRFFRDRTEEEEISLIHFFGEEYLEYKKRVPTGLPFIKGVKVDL
Chain of UniProt P52657 (P52657 whole entry, looked up): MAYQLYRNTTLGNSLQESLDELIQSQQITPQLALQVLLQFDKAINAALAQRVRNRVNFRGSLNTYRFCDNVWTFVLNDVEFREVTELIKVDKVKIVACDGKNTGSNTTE
Chain of UniProt Q9UKD1 (Q9UKD1 whole entry, looked up): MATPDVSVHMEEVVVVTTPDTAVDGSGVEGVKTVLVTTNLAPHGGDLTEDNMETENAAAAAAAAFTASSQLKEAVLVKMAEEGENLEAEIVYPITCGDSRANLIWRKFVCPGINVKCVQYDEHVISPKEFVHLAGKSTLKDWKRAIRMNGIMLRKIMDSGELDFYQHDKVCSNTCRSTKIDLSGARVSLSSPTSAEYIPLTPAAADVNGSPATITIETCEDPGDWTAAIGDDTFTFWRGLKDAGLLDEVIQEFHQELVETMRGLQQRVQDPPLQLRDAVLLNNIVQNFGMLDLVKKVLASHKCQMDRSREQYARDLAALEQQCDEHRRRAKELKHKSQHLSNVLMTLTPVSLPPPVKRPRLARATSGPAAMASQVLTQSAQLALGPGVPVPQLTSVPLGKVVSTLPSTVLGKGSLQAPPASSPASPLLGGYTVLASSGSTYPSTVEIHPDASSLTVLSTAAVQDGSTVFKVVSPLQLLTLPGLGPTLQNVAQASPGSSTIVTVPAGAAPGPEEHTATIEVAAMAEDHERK
Chain of UniProt P30519 (P30519 whole entry, looked up): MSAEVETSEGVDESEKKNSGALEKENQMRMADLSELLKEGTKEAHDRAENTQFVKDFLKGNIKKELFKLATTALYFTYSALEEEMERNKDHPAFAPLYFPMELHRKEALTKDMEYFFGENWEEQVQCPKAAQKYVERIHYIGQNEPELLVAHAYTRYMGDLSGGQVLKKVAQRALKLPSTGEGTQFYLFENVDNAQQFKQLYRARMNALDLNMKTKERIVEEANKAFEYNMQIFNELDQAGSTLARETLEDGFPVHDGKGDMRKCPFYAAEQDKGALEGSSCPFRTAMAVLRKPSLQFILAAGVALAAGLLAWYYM
Chain of UniProt Q9HCG7 (Q9HCG7 whole entry, looked up): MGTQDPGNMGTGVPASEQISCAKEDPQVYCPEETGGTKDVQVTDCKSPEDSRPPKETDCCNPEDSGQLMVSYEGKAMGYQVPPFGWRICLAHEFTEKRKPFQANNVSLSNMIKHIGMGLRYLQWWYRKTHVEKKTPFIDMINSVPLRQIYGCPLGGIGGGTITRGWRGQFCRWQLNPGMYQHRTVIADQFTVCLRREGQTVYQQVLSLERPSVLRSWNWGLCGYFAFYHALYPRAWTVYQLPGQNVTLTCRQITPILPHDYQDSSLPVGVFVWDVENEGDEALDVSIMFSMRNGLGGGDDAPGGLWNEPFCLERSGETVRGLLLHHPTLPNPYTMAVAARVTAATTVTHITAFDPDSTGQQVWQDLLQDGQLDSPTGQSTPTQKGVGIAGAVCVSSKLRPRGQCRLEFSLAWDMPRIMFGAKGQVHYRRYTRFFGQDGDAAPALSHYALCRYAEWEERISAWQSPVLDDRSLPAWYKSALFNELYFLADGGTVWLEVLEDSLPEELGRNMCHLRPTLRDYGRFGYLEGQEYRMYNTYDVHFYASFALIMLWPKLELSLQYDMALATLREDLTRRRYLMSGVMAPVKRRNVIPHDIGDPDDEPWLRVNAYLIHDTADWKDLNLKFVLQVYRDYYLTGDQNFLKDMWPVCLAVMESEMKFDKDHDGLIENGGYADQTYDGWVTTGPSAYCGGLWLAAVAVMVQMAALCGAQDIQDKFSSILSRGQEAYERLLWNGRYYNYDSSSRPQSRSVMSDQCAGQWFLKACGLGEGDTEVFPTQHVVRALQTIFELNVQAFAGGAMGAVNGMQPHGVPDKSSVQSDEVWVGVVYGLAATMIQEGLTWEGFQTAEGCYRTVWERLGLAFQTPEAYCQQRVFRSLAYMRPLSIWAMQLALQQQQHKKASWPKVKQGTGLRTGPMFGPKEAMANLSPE
Chain of UniProt O15117 (O15117 whole entry, looked up): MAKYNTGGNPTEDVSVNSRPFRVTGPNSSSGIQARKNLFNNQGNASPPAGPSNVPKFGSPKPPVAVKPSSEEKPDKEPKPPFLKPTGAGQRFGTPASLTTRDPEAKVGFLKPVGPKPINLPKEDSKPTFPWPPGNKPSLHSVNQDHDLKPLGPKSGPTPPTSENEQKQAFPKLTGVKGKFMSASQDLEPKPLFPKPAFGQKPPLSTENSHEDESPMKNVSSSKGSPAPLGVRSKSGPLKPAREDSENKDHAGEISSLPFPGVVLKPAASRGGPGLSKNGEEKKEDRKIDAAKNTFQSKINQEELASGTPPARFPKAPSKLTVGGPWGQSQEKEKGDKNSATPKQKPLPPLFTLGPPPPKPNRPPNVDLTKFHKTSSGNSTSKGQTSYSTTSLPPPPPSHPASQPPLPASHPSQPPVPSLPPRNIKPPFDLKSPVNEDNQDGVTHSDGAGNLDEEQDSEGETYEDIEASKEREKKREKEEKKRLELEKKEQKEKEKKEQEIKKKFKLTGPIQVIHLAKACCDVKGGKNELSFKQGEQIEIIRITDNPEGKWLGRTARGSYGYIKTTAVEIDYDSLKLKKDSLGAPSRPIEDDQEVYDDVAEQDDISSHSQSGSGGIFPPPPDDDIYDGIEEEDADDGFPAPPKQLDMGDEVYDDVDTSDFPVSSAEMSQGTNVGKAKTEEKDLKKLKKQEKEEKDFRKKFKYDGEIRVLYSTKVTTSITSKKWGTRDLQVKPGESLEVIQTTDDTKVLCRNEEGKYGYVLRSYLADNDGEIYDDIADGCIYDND
Chain of UniProt Q8IVP5 (Q8IVP5 whole entry, looked up): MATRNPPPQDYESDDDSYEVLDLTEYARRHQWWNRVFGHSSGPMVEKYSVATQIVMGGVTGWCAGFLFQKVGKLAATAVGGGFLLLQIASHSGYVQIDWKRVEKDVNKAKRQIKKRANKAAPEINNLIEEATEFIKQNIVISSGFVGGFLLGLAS

Target | log2 fold change (bafetinib) | log2 fold change [1] | log2 fold change (nilotinib) | log2 fold change [2] | log2 fold change (dasatinib) | log2 fold change [3] | log2 fold change [4] | log2 fold change [5] | log2 fold change (tipifarnib) | log2 fold change (mubritinib)
GNS (UniProt P15586) | -0.156 | -0.002 | 0.003 | 0.037 | 0.006 | -0.033 | 0.008 | -0.028 | 0.02 | -0.004
GPX4 (UniProt P36969) | 0.003 | 0.023 | 0.036 | -0.031 | 0.015 | 0.019 | 0.05 | 0.003 | -0.046 | 0.033
GTF2E1 (UniProt P29083) | 0.014 | 0.037 | -0.112 | -0.168 | -0.173 | -0.032 | 0.02 | 0.093 | -0.13 | 0.05
GMEB2 (UniProt Q9UKD1) | 0.019 | 0.013 | 0.019 | -0.021 | -0.036 | -0.05 | -0.084 | -0.006 | -0.011 | -0.041
FDFT1 (UniProt P37268) | 0.01 | 0.016 | 0.12 | 0.071 | 0.023 | -0.019 | 0.111 | -0.047 | 0.089 | 0.022
FBXO6 (UniProt Q9NRD1) | 0.442 (active) | 0.015 | -0.118 | -0.004 | -0.202 | 0.044 | 0.047 | -0.021 | -0.021 | -0.038
FBL (UniProt P22087) | 0.29 | -0.039 | 0.094 | -0.017 | 0.454 | -0.01 | -0.337 | -0.097 | 0.301 | -0.241
GTF2A2 (UniProt P52657) | -0.032 | -0.036 | -0.025 | 0.022 | 0.047 | -0.021 | 0.056 | 0.104 | -0.028 | 0.008
HDGFL2 (UniProt Q7Z4V5) | -0.017 | -0.013 | -0.007 | -0.061 | 0.035 | -0.029 | -0.018 | -0.048 | 0.032 | 0.098
GBF1 (UniProt Q92538) | 0.014 | 0.081 | -0.117 | -0.109 | -0.113 | -0.001 | -0.079 | -0.049 | -0.15 | 0.093
HOMER1 (UniProt Q86YM7) | -0.016 | -0.002 | -0.02 | 0.046 | -0.054 | -0.008 | 0.003 | 0.117 | -0.031 | 0.089
HOOK3 (UniProt Q86VS8) | -0.047 | 0.029 | -0.088 | -0.078 | -0.07 | 0.009 | 0.002 | -0.027 | -0.001 | -0.024
FDXR isoform 7 (UniProt P22570) | -0.012 | -0.162 | -0.031 | -0.015 | -0.245 | -0.042 | -0.023 | 0.038 | -0.002 | -0.643 (active)
HRAS (UniProt P01112) | -0.033 | 0.063 | 0.109 | 0.024 | 0 | 0.003 | 0.041 | -0.007 | 0.006 | 0.033
HMOX2 (UniProt P30519) | 0.006 | 0.048 | 0.002 | -0.08 | -0.141 | -0.006 | 0.067 | 0.003 | 0.27 (active) | 0.062
GNAI3 (UniProt P08754) | 0.066 | 0.033 | 0.185 | 0.008 | 0.086 | -0.004 | -0.017 | 0.018 | -0.008 | -0.032
HBZ (UniProt P02008) | -0.013 | 0.037 | 0.018 | 0.011 | 0.073 | -0.008 | 0.137 | 0.282 | -0.183 | 0.049
GLCCI1 (UniProt Q86VQ1) | -0.074 | 0.037 | 0.073 | -0.103 | -0.066 | -0.094 | 0.03 | -0.175 | 0.075 | 0.011
GBE1 (UniProt Q04446) | 0.067 |  |  |  | -0.275 |  | -0.004 | 0.059 | -0.608 | 0.181
HNRNPUL1 (UniProt M0R247) |  |  | 0.061 | -0.13 | 0.206 | 0.025 | -0.024 |  | 0.259 | 
GAB2 (UniProt Q9UQC2) |  | 0 |  |  | -0.599 |  | 0.002 | 0 | 0.175 | 0.075
HBZ, A0A494C057 | -0.015 |  | 0.171 | -0.035 |  | 0.127 |  |  |  | -0.08
HSPA2 (UniProt P54652) | -0.08 |  | 0.024 | 0.031 |  | -0.013 |  | 0.003 |  | -0.067
FGG (UniProt P02679) |  | 0.165 |  |  |  |  |  | -0.018 | 0.127 | 
IGF2 isoform 3 (UniProt P01344) |  |  |  |  | 0.019 |  |  |  |  | 
FCF1 (UniProt Q9Y324) |  | 0.042 |  |  | 0.139 |  |  | -0.119 | 0.242 | -0.129
GPS2 (UniProt Q13227) | -0.157 |  | 0 | -0.045 |  | -0.074 |  | 0.02 | -0.033 | -0.059

Target | log2 fold change (bafetinib) | log2 fold change [1] | log2 fold change (nilotinib) | log2 fold change [2] | log2 fold change (dasatinib) | log2 fold change [3] | log2 fold change [4] | log2 fold change [5] | log2 fold change (tipifarnib) | log2 fold change (mubritinib)
FOXO3 (UniProt O43524) |  | 0.002 |  |  | -0.14 |  | 0 | -0.013 | -0.139 | -0.057
GOLGA6B (UniProt A6NDN3) | -0.087 | -0.042 | -0.183 | 0.02 |  | 0.02 |  |  |  | 0.146
FIZ1 (UniProt Q96SL8) |  | -0.092 | -0.09 | 0.065 | -0.026 | -0.213 | -0.137 |  |  | -0.191
FCHO1 (UniProt O14526) |  |  | -0.118 | -0.067 | -0.275 | -0.127 | 0.079 | 0.033 | -0.119 | -0.003
IFITM3 (UniProt Q01628) | -0.073 |  | 0.07 | -0.2 | -0.076 | -0.01 | 0.049 | -0.149 | 0.113 | -0.157
GAK (UniProt O14976) |  | -0.072 | 0.257 | 0.792 | 1.31 | 0.232 | -0.07 | -0.031 | -0.238 | 0.005
GOLGA8R (UniProt I6L899) | -0.095 | -0.021 |  |  | -0.074 |  | 0.189 | 0.126 | 0.287 | 
GLIPR2 (UniProt Q9H4G4) | -0.101 | -0.024 |  |  | -0.059 |  | 0.031 | 0.087 | 0.019 | 0.054
GNL3 (UniProt Q9BVP2) | -0.038 | -0.078 | -0.007 | 0.011 | -0.031 | 0.056 | 0.069 |  |  | 0.134
GSE1 (UniProt Q14687) | 0.305 |  | 0.034 | 0.004 | -0.453 | -0.096 | -0.009 | 0.012 |  | 
GBA2 (UniProt Q9HCG7) | 0.045 |  | -0.057 | -0.061 | -0.144 | 0.007 | 0.138 |  | 0.091 | 0.234
HSPA8 (UniProt E9PN89) | -0.04 | -0.338 | -0.12 | 0.041 |  | -0.123 | -0.063 |  | 0.122 | 0.004
HNRNPK isoform 3 (UniProt P61978) | 0.003 | -0.18 | -0.115 | -0.022 | 0.021 | 0.143 |  | -0.002 |  | -0.101
GGA2 (UniProt Q9UJY4) | 0.024 |  | -0.031 | 0.065 | 0.075 | -0.013 | 0.024 | 0.034 | -0.003 | 0.014
ICMT (UniProt O60725) | -0.103 |  | 0.049 | 0.17 | 0.065 | -0.003 |  | 0.113 | 0.107 | 0.284
IDH3A isoform 2 (UniProt P50213) | 0.004 |  | 0 | 0.001 |  | -0.057 | 0.128 |  |  | 
GREB1 (UniProt Q4ZG55) |  |  |  |  |  |  | 0.046 |  |  | 
FIBP (UniProt O43427) | -0.096 | -0.093 |  |  | -0.201 |  | 0.118 | -0.06 | -0.029 | 0.134
HS1BP3 (UniProt Q53T59) | -0.022 |  | -0.023 | -0.104 | -0.047 | -0.029 | 0.062 | -0.067 | -0.038 | 
FEN1 (UniProt P39748) | 0.02 | 0.23 | -0.149 | 0.053 |  | -0.05 | 0.16 | 0.164 | -0.274 | 0.314
FUNDC1 (UniProt Q8IVP5) | -0.169 |  |  |  |  |  |  |  | 0 | 0.066
GDE1 (UniProt Q9NZC3) | 0.081 |  | 0.03 | 0.054 | 0.028 | -0.032 | 0.106 | -0.029 | -0.001 | 0.01
FMR1 (UniProt Q06787) |  | -0.146 |  |  |  |  | -0.224 | -0.028 | -0.129 | -0.175
FAT2 (UniProt Q9NYQ8) | 0.076 | -0.005 |  |  | 0.006 |  | 0.167 | 0.002 | 0.008 | 0.354
H3-3A (UniProt P84243) | -0.046 |  | -0.038 | -0.123 | -0.133 | -0.067 | 0.08 |  | -0.261 | 0.236
FYB1 isoform 3 (UniProt O15117) | -0.019 | -0.071 | -0.036 | -0.026 | -0.021 | -0.077 |  | -0.156 | -0.025 | 0.085
